# Bioassay records as filed in PubChem BioAssay.
# Only some compounds are listed: those with a hit (about 9.3% of all), similar ones and a draw of the others.
# FLuc counter: inhibits or activates purified firefly luciferase, miR-21 counter-screen. P08659. purified FLuc, Km substrates, luminescence inhibition. Potency, µM (series often up to 57.5 µM), for inactives: at the highest dose activity change, negative = inhibition, most hits filed as inhibitors. 360,000 compounds, 6.9% hits. AID 588342;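 note: plate controls were vehicle for no effect and reference inhibitor for full effect; nearly all actives have a fitted effect of over 55% in size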
# Target sequence (P08659 whole entry, looked up): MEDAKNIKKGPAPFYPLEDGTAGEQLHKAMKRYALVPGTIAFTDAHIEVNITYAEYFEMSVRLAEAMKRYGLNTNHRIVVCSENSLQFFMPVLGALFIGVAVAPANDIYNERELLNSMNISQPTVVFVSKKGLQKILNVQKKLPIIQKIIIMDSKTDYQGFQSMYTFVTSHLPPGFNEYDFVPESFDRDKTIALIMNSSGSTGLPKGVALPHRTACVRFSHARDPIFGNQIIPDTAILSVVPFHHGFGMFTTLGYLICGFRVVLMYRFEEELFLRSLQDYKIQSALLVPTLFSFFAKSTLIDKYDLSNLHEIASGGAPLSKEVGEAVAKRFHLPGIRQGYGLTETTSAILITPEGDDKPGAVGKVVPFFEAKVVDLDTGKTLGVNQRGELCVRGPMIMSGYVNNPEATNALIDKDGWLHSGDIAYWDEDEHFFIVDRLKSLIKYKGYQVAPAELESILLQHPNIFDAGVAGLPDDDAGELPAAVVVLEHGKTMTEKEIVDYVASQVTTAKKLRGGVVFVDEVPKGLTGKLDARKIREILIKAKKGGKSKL
#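 Purified P. pyralis luciferase, 10 nM final, with Km-level 10 uM D-luciferin and 10 uM ATP in 50 mM Tris acetate pH 7.5, 10 mM Mg acetate, 0.01% Tween-20, 0.05% BSA; 6-point qHTS titration about 60 µM downward; luminescence read.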
# SMN2 splice up: increases expression of the SMN2 splice variant | HEK293 SMN2-luciferase splicing reporter, luminescence, 30-36 h | Potency, µM (series often up to 46.1 µM), inactives show top-dose activity change, positive = activation, hits mostly activators | 210,000 compounds, 2.8% hits | AID 1458; note: % of control where 0% means no effect; nearly all actives have a fitted effect of over 55% in size
#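 qHTS luciferase splicing reporter: luminescence rises when SMN2 exon 7 is included in transfected HEK293 cells. Compound exposure lasted 30-36 h at 37C, with 4.5 mM final sodium butyrate as control, followed by a ONE-Glo read.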
# NPC1 prom act: NPC1 promoter activation. Huh7 NPC1 promoter luciferase reporter, 24 h. Potency, µM (highest dose often 9.22 µM), without a hit: at the highest dose activation, usual class: activators. 320,000 compounds, 2.4% hits; note: % of control where 0% means no effect; nearly all actives have a fitted effect of over 60% in size
#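 Stable NPC1-promoter luciferase Huh7 line; cpd (DMSO) 24 h, 37 °C, 5% CO2; Amplite luciferase reagent 10 min RT; luminescence readout. qHTS format.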
# ELG1 genotox: induces genotoxicity in HEK293T cells with luciferase-tagged ELG1. HEK293T ELG1-luciferase reporter, luminescence, 16 h. Potency, µM (series often up to 46 µM), for the others: top-dose activity change, positive = activation, usual class: activators. 330,000 compounds, 1.3% hits; note: % of control where 0% means no effect; nearly all actives have a fitted effect of over 60% in size
#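 Cells (2,000/well) expressing the ELG1-luciferase fusion are dosed by pin tool and kept 16 hr at 37 °C, 5% CO2. Signal comes from ONE-Glo luciferase reagent after 30 min at room temperature.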
# ELG1 DNA repair: blocks ELG1-dependent DNA repair in HEK293T cells; Potency, µM (titrated, usually from 46.1 µM), without a hit: at the top dose activity change, negative = inhibition, most hits filed as inhibitors; AID 504467; HEK293T ELG1-luciferase reporter, luminescence, 16 h; DNA damage induced by 5-fluorouridine; 330,000 compounds, 2.3% hits; note: % is set by controls: 0 for no effect and ±100 for the full control effect; nearly all actives have a fitted effect of over 55% in size
#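 5-Fluorouridine DNA damage + compound/DMSO, 2,000 cells/well, 16 h, 37 °C/5% CO2. ONE-Glo, 30 min RT, luminescence. Readout = decrease in reporter signal.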
# Rab9 prom act: activates the Rab9 promoter; Huh7 Rab9 promoter-luciferase reporter, luminescence, 24 h; Potency, µM (titrated, usually from 9.22 µM), for inactives: top-dose activation, negative = inhibition, actives largely listed as activators; 320,000 compounds, 2.8% hits; AID 485297; note: % of control where 0% means no effect; nearly all actives have a fitted effect of over 60% in size
#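 Luminescence from Amplite-detected luciferase (10 minutes, ambient) reports Rab9 promoter activation. Before that, stable Rab9-luciferase Huh7 cells (1500/well, reduced-serum OP-MEM I plus 10% FBS) were exposed to compound for 24 hours at 37C.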
# ELG1 FLuc counter: luciferase inhibition in cell-free luciferin readout for ELG1 hits | AID 624247 | Potency, µM (highest dose often 46.1 µM), for the others: at the top dose activity change, negative = inhibition, hits mostly inhibitors | cell-free firefly luciferase luminescence counter-screen, ViewLux | shares compounds with ELG1 DNA repair | 350 compounds, 3% hits; note: % is set by controls: 0 for no effect and ±100 for the full control effect
# ELG1-Luc inh: inhibits ELG1-dependent DNA repair in HEK293T cells, confirmed. shares compounds with ELG1 DNA repair. HEK293T ELG1-luciferase levels, luminescence; cells co-treated with 5-fluorouridine. Potency, µM (highest dose often 46.1 µM), inactives show top-dose activity change, negative = inhibition, hits mostly inhibitors. 670 compounds, 68% hits; note: % is set by controls: 0 for no effect and ±100 for the full control effect; nearly all actives have a fitted effect of over 55% in size
# ELG1 MMS Luc: inhibits ELG1-dependent repair under MMS stimulation in HEK293T cells; 670 compounds, 53% hits; shares compounds with ELG1 DNA repair; HEK293T luciferase-tagged ELG1 level, MMS stimulated; Potency, µM (highest dose often 46.1 µM), without a hit: top-dose activity change, negative = inhibition, most hits filed as inhibitors; note: % is set by controls: 0 for no effect and ±100 for the full control effect; nearly all actives have a fitted effect of over 60% in size
# ELG1 5-FU: confirmation of ELG1 repair inhibitors: viability with 5FU; 670 tested, under 10 active; cell viability with 5-FU, ELG1-dependent repair; AID 624250; Potency, µM (top dose mostly 46.1 µM), without a hit: at the top dose activity change, negative = viability loss, most hits filed as cytotoxic; shares compounds with ELG1 DNA repair;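 note: ELG1-luc HEK293T cells cotreated with 5-fluorouridine at 10 µM final; viability measured 16 h after compound addition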
# ELG1 MMS cell: confirmation of ELG1 repair inhibitors: viability with MMS; shares compounds with ELG1 DNA repair; Cell viability with MMS, ELG1-dependent DNA repair; Potency, µM (highest dose often 46.1 µM), for the others: at the top dose activity change, negative = viability loss, most hits filed as cytotoxic; 670 compounds, 33% hits; AID 624251;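 note: ELG1-luc HEK293T cells co-treated with 10 µM MMS; viability read 16 h after compound addition; % is set by controls: 0 for no effect and ±100 for the full control effect; nearly all actives have a fitted effect of over 60% in size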
# ELG1 unstim viab: affects unstimulated cell viability, ELG1 hit counter-screen; 900 compounds, 8% hits; cell viability counter-screen, unstimulated, luminescence; AID 624252; Potency, µM (top dose mostly 45.9 µM), inactives show at the highest dose activity change, negative = loss of viability, hits mostly cytotoxic; shares compounds with ELG1 DNA repair;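 note: compound exposure lasted 16 hours before reading; % is set by controls: 0 for no effect and ±100 for the full control effect; nearly all actives have a fitted effect of over 55% in size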
# FLuc enzyme: inhibits purified firefly luciferase, counter-screen for ELG1 hits; shares compounds with ELG1 DNA repair; purified firefly luciferase, luminescence counter-screen; Potency, µM (top dose mostly 57.5 µM), for the others: top-dose activity, negative = inhibition, usual class: inhibitors; 350 compounds, 10% hits; AID 624253; note: % is set by controls: 0 for no effect and ±100 for the full control effect
# * marks the source's active call; other numbers are inactive results; ? = inconclusive; · = no result shown; [ ] = dose if it differs, or a comment. Calls come from the whole dose curve; as a rule, active = well fitted curve in the direction sought with a large enough effect; inconclusive = small, poorly fitted or top-dose-only effect, or another doubt; inactive = no such curve, though single readings can be large; an effect the other way counts as inactive or inconclusive. Potency is the fitted concentration of half-maximal effect.
SMILES,FLuc counter,SMN2 splice up,NPC1 prom act,ELG1 genotox,ELG1 DNA repair,Rab9 prom act,ELG1 FLuc counter,ELG1-Luc inh,ELG1 MMS Luc,ELG1 5-FU,ELG1 MMS cell,ELG1 unstim viab,FLuc enzyme
CSc1nc2ccc(NC(=O)c3cccs3)cc2s1,·,·,·,17%,?,·,·,·,·,·,·,·,·
CCCCn1c(N)c(N(CCC(C)C)C(=O)C2CC(=O)N(c3ccc(OC)cc3OC)C2)c(=O)[nH]c1=O (stereo unspecified),5%,·,-3%,-2%,-7%,0%,·,·,·,·,·,·,·
COc1ccc2c(c1OC)C(=O)N1c3ccccc3C(=O)N(c3ccccc3)C21 (stereo unspecified),-4%,-38%,-5%,-11%,?,13%,-11%,2.2µM*,5µM*,0%,?,?,1%
O=c1nc2sc3ccccc3n2c(=O)n1-c1cccc(Cl)c1,-4%,·,13%,4.6µM*,?,?,82%,·,·,·,·,-5%,-6%
CCN1C(=O)C2(C(C(=O)c3cc4ccccc4o3)=C(O)C(=O)N2CCCN(C)C)c2ccccc21 (stereo unspecified),0%,·,0%,-1%,-4%,-1%,·,·,·,·,·,·,·
Cc1cc(C(=O)NC2=NCCS2)c2ccccc2n1,-4%,17%,-8%,0%,10%,0%,·,·,·,·,·,·,·
COc1ccc(CNC(=O)C(CC(C)C)NC(=O)c2ccccc2C)cc1 (stereo unspecified),1%,·,-2%,-8%,-18%,7%,·,·,·,·,·,·,·
Cc1cc(-c2ccc(F)cc2)nc2cc(C(N)=O)nn12,1%,-3%,-1%,-11%,?,-3%,·,·,·,·,·,·,·
CCCNC(=O)c1ccc(N2CCC3(CC2)CC(c2ccccc2)=NO3)c(NC(=O)c2cccc(OC)c2)c1,0%,·,-2%,-7%,4.6µM*,-2%,·,5µM*,?,?,3%,?,·
COc1cc(C(=O)Nc2ccccc2C(=O)Nc2ccccn2)cc(OC)c1OC,-7%,·,-29%,-3%,2µM*,-15%,·,3.5µM*,13µM*,?,?,?,·
O=C(O/N=C1\CCS(=O)(=O)c2sccc21)c1ccc(F)cc1,?,3%,-1%,0%,5%,-5%,·,·,·,·,·,·,·
CCOC(=O)c1ccc(S(=O)(=O)NNc2ccc(C(F)(F)F)cn2)cc1,·,·,·,-3%,?,·,·,·,·,·,·,·,·
CN(C)S(=O)(=O)Oc1ccc(C(=O)Nc2ccc([N+](=O)[O-])cc2)cc1,-1%,-39%,-21%,4%,2.9µM*,-2%,·,0.71µM*,3.1µM*,?,?,3%,·
C/C(Cl)=C\Cn1c(NCCc2ccccc2)nc2c1c(=O)n(C)c(=O)n2C,-6%,-64%,-25%,-13%,5.2µM*,-34%,-9%,13µM*,5µM*,-1%,?,?,-1%
CC(C)(C)OC(=O)N1CCC(c2c(C(=O)N3CCOCC3)cnn2-c2cccc(F)c2)CC1,1%,·,·,·,·,·,·,·,·,·,·,·,·
COc1ccc(-c2nc3ccc(C(=O)NCC(OC)OC)cc3nc2-c2ccc(OC)c(OC)c2)cc1OC,0%,·,-3%,1%,1µM*,4%,·,0.71µM*,8%,?,?,2%,·
COc1cc(Cl)ccc1OCc1cc(C(=O)NCC(C)(C)N2CCOCC2)no1,15µM*,·,23%,13%,?,29%,·,·,·,·,·,·,·
COc1cc2[nH]c(=O)n(CCCCCC(=O)N3CCN(c4ccccc4)CC3)c(=O)c2cc1OC,4%,-10%,-4%,-34%,16µM*,-2%,?,13µM*,16µM*,8%,?,?,-18%
O=C(/C=C/c1ccc(-c2ccccc2[N+](=O)[O-])o1)c1ccccc1,24µM*,-20%,16%,13%,?,3%,·,·,·,·,·,·,·
COc1ccc(-c2cn[nH]c2-c2ccc(O)cc2O)cc1OC,1%,·,-1%,-1%,-12%,0%,·,·,·,·,·,·,·
Cc1ccc(/C=C(\C#N)c2nc3ccccc3c(=O)[nH]2)cc1,-1%,1%,·,·,·,·,·,·,·,·,·,·,·
COc1ccc(CCn2c(=O)c3cccnc3n(CC(=O)Nc3c(C)cc(C)cc3C)c2=O)cc1OC,0%,2%,·,·,·,·,·,·,·,·,·,·,·
COc1ccc2nc(NCCCO)[nH]c2c1,-3%,9%,0%,-2%,15%,2%,·,·,·,·,·,·,·
O=[N+]([O-])c1cc2c(c(CSc3nnc(Nc4ccccc4)s3)c1)OCOC2,1%,-10%,0%,2%,4.6µM*,-11%,·,?,1µM*,0%,0.79µM*,?,·
CCOc1ccc(NC(=O)CSc2nnc(-c3ccco3)n2N)cc1,-3%,·,-6%,0%,21%,-8%,·,·,·,·,·,·,·
